# Bioassay records (PubChem BioAssay)
# Hits are enriched below; roughly 1.2% of the tested compounds scored in any of these assays.
# rTrxR1 inhibitor – blocks rat thioredoxin reductase 1. Potency, µM (doses to about 114 µM), inactives show at the top dose activity change, negative = inhibition, actives largely listed as inhibitors. recombinant rTrxR1, NADPH fluorescence consumption, selenite substrate. actives 1% (n = 390,000); note: nearly all actives have a fitted effect of over 65% in size
#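 Rat TrxR1 (90 nM in the dispensed reagent) was pre-reduced with 400 uM NADPH for 5 min at room temperature, then incubated with compound for 15 min. After 400 uM selenite was added, NADPH fluorescence (Ex 340/Em 450 nm) was followed for 8 min.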
# TrxR1 substrate – rat thioredoxin reductase 1 substrate activity. AID 588456. Potency, µM (series often up to 114 µM), inactives show top-dose activity change, negative = substrate turnover. purified TrxR1 substrate turnover, NADPH consumption readout. actives 0.01% (n = 390,000); note: nearly all actives have a fitted effect of over 50% in size
#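 Rat TrxR1, dispensed at 90 nM, was prereduced with 400 uM NADPH (final) for 5 min at ~22 deg C, then incubated with compound 15 min before 400 uM selenite. A first-read NADPH fluorescence drop versus no-compound background flagged substrates.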
# mIDH1 inhibitor – blocks human mutant IDH1 R132H enzyme. O75874. IDH1-R132H enzyme, NADPH consumption, diaphorase/resazurin fluorescence. Potency, µM (top dose mostly 76.6 µM), for inactives: at the highest dose activity change, negative = inhibition, hits mostly inhibitors. actives 0.093% (n = 390,000); note: nearly all actives have a fitted effect of over 65% in size
# Target sequence (O75874 whole entry R132H, stated change not applied): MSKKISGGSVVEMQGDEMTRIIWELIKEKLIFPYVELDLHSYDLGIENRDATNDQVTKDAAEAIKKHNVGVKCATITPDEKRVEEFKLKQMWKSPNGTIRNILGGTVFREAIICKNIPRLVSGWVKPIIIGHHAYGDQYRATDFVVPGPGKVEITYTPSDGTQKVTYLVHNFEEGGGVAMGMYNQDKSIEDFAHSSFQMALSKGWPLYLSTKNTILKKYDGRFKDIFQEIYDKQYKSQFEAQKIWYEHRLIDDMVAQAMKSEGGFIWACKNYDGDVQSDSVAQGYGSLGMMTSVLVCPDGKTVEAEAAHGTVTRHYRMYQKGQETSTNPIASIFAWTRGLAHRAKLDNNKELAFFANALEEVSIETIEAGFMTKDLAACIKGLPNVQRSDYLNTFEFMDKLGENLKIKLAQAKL
#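 IDH1-R132H (0.5 ug/mL) preincubated 30 min with compound, then NADPH (0.016 mM) and alpha-KG (2 mM) added; 80 min at RT, pH 7.5. Remaining NADPH coupled via diaphorase/resazurin to fluorescence (540/590 nm); concentration-response curves normalized to no-enzyme control.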
# GLS inhibitor – inhibitors of human glutaminase (GLS) | O94925 | GLS enzymatic activity, qHTS titration | Potency, µM (doses to about 45.5 µM), inactives show at the top dose activity change, negative = inhibition, hits mostly inhibitors | actives 0.21% (n = 410,000) | AID 624170
#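 Coupled fluorescence readout: glutamate oxidase/HRP/Amplex Red detect glutamate formed by hKGA from L-glutamine (1 mM solution added). Buffer 45 mM KH2PO4 pH 8.2, 0.02% Tween-20; reads at t0 and 30 min RT.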
# An asterisk follows results filed as active; ? = inconclusive; / = no result shown; ! = a repeat was not active; [ ] = dose if it differs, or a comment. Calls come from the whole dose curve; as a rule, active = well fitted curve in the direction sought with a large enough effect; inconclusive = small, poorly fitted or top-dose-only effect, or another doubt; inactive = no such curve, though single readings can be large; an effect the other way counts as inactive or inconclusive. % is set by controls: 0 for no effect and ±100 for the full control effect; potency is the fitted concentration of half-maximal effect.
SMILES,rTrxR1 inhibitor,TrxR1 substrate,mIDH1 inhibitor,GLS inhibitor
CCc1sc(C(C2C(=O)CC(C)(C)CC2=O)C2C(=O)CC(C)(C)CC2=O)cc1[N+](=O)[O-],1.78µM*,-1.6%[57.1 µM],0.6%,7.08µM*
Cc1cc(Cl)ccc1NC(=S)Nc1cccnc1,28.2µM*,-9.8%,0.3%,11.0%
COc1cccc(-c2nc(CS(=O)(=O)CC(=O)NC3CCCc4ccccc43)c(C)o2)c1 (stereo not drawn),10µM*,4.8%[57.1 µM],-2.9%,1.9%
CN1c2ccccc2C(C)(C)C12CC(CCl)=NO2 (stereo not drawn),25.1µM*,-1.8%[57.1 µM],4.4%,6.6%
CCOC(=O)c1noc2ncn(CC(=O)O)c(=O)c12,20.0%,10.0%[2.29 µM],-3.9%,-2.2%
C[C@@H]1CN([C@@H](C)CO)C(=O)CCCn2nncc2CO[C@@H]1CN(C)C(=O)Nc1ccc(N2CCN(C)CC2)cc1,/,/,13.2%,-9.2%
CC(=O)C1=C(S(=O)(=O)c2ccc(C)cc2)CS(=O)(=O)C1,1.26µM*,-1.3%,5.8%,17.2%
O=C(c1ccc([N+](=O)[O-])o1)N1CCN(c2nc3c(Cl)cccc3s2)CC1,39.8µM*,-7.9%,8.0%,-5.1%
CC(C)C[C@H](NC(=O)OC(C)(C)C)c1nnc(SCc2ccccc2)o1,12.0%,-7.3%,9.6%,-4.7%
O=[N+]([O-])c1cc(F)c2cccnc2c1O,44.7µM*,-15.2%,6.0%,-0.2%
COc1ccc(C(C)=O)cc1CSc1nc2cc(C(=O)O)ccc2c(=O)n1Cc1ccccc1,28.2µM*,-2.7%,-1.8%,0.1%
CCCCNC(=O)c1sc2ncnc(N3CCc4ccccc4C3)c2c1C,2.82µM*,25.1%,11.3%,2.0%
COc1ccccc1N(C(=O)CCl)c1cn(C(C)=O)c2ccccc12,3.98µM*,-9.3%,-4.6%,3.4%
CCCCCCCCCC[n+]1cccc2cc(Br)ccc21,0.6%,-2.8%,/,/
CC(=O)n1cc(N(C(=O)CCl)c2ccc(Cl)cc2)c2ccccc21,0.708µM*,-3.4%,?,9.7%
CCC(=O)N1c2ccccc2CC1C(=O)NCc1ccccc1Cl (stereo not drawn),9.1%[57.1 µM],-1.9%[57.1 µM],9.9%,-9.9%
O=C(/C(Br)=C/Nc1cc(Cl)ccc1Cl)C(F)(F)F,39.8µM*,-7.2%,2.1%,-2.6%
CC(C)CNc1ncnc2oc(-c3ccco3)c(-c3ccco3)c12,?,10.8%,/,/
O=CC(O)C(O)C(O)C(O)CO (stereo not drawn),/,/,/,-3.6%
Cn1cnc([N+](=O)[O-])c1Sc1nc2ccccc2[nH]1,3.55µM*,6.3%[57.1 µM],0.9%,0.0%
O=C(CCl)Nc1cc(S(=O)(=O)N2CCCCCC2)ccc1Cl,7.94µM*,-11.4%,-0.4%,25.4%
CCOC(=O)C(CC)(CC)C(=O)/C=C/c1ccc(Br)cc1,-0.9%,-0.9%,0.2%,7.2%
COC(=O)C(=C/C(C)=C/c1cccnc1)C(=O)OC,56.2µM*,-7.4%,-7.5%,-7.9%
CNC[C@@H]1CC[C@@H](N)[C@@H](O[C@H]2[C@H](O)[C@@H](O[C@H]3OC[C@](C)(O)[C@H](NC)[C@H]3O)[C@H](N)C[C@@H]2N)O1,/,/,/,-17.8%
O=C(CCNc1cc(Cl)cc(Cl)c1)c1ccco1,8.91µM*,2.2%,6.8%,13.4%
SMILES,rTrxR1 inhibitor,TrxR1 substrate,mIDH1 inhibitor,GLS inhibitor
CCC(C)c1ccccc1OCCn1c(CCNC(=O)C2CCCCC2)nc2ccccc21 (stereo not drawn),16.0%,-2.2%,/,/
CCCCCCCC(=O)CC[C@H]1[C@@H](C/C=C/CCCC(=O)OC(C)C)[C@@H](O)C[C@H]1O,/,/,/,-3.7%
CC1CCCN(S(=O)(=O)c2cc(C(=O)NCc3ccccc3Cl)n(C)c2)C1 (stereo not drawn),21.4%[57.1 µM],2.4%[57.1 µM],0.6%,9.0%
COCCn1c(SCC(=O)c2ccc3c(c2)OCCO3)nnc1C(C)C,-11.5%,-2.5%,1.2%,15.7%
C[C@H](CO)N1C[C@H](C)[C@@H](CN(C)CC2CCCCC2)Oc2c(NS(=O)(=O)c3ccccc3)cccc2C1=O,8.8%[57.1 µM],6.5%[57.1 µM],1.0%,4.4%
Nc1nc(=S)ss1,45.8%[57.1 µM],-3.3%[2.29 µM],-5.9%,1.1%
COC(=O)CN1C(=O)S/C(=C/c2cc(C)n(C)c2C)C1=O,-20.6%[57.1 µM],3.3%[57.1 µM],4.4%,2.3%
COc1ccc(/C=C/C(=O)c2ccc([N+](=O)[O-])o2)cc1OC,14.1µM*,-15.0%,?,-13.3%
Cc1ccc(CNC(=O)NCc2noc3ccc(C)cc23)cc1,-2.9%,-1.3%,0.2%,-6.7%
CC[C@@H](C)[C@H](NC(=O)OC(C)(C)C)c1nnc(S(=O)(=O)Cc2cc(C)ccc2C)o1,1.12µM*,-3.4%,11.2%,0.9%
COc1ccc(/C=C2\C(=O)ON=C2c2ccccc2)cc1OC,31.6µM*,10.6%,6.7%,19.5%
COc1cc(C2c3cc4c(cc3OC(NCc3ccccc3)C2C)OCO4)cc(OC)c1OC (stereo not drawn),-15.3%,-15.6%,9.8%,2.2%
CCOC(=O)c1ccc(N2C(=O)c3n[nH]c(-c4ccco4)c3C2c2cccc(F)c2)cc1 (stereo not drawn),7.3%,-7.8%,-18.9%,3.2%
COc1cc(C(=O)O/N=C2\C=CC(=O)C(C)=C2)cc(OC)c1OC,2.82µM*,-3.2%,10.9%,-3.4%
Clc1cccc(C2Nc3cccc4cccc(c34)N2)c1,25.1µM*,0.4%,-5.6%,2.3%
COC(=O)c1ccccc1NC(=S)NC(=O)c1ccc2c(c1)OCO2,8.91µM*,2.0%,1.2%,0.9%
CC(=O)[C@@]1(O)CC[C@H]2[C@@H]3C[C@H](C)C4=CC(=O)CC[C@]4(C)[C@H]3CC[C@@]21C,0.0%,-3.8%,5.2%,-1.7%
Oc1cc2c(cc1C(c1ccc(Br)cc1)N1CCCC1)OCO2 (stereo not drawn),2.51µM*,-17.8%[57.1 µM],19.3%,-3.3%
COc1ccc(/C=N/n2c(-c3ccccc3)n[nH]c2=S)cc1,10.2%[57.1 µM],14.0%[57.1 µM],4.7%,-16.6%
Cc1cccc2c(C(O)c3cn(C)c4ccccc34)c[nH]c12 (stereo not drawn),-16.5%,-2.1%,/,/
CC(=O)N(c1ccccc1)C1CCCC1,-17.8%,-14.1%,6.0%,2.2%
CCn1c(C(=O)Nc2c(C)cccc2C)cc2sc(Cl)cc21,7.1%,-0.7%,3.5%,-3.6%
CC(=O)C(=Cc1cccc(C#N)c1)C(=O)c1ccccc1,/,/,/,11.2µM*
O=C(COC(=O)c1nc(Cl)c(Cl)c(Cl)c1Cl)NCc1ccccc1,44.7µM*,-7.5%,11.4%,1.4%
COc1ccc(C(=O)Nc2nnc(C(C)C)s2)cc1OC,79.4µM*,4.1%,-8.0%,4.0%
